In PubChem BioAssay:
Active and inactive are the calls of the source.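 How the source made its calls, unless noted: active means fluorescence slope after compound addition differing from the mean of all screened samples at 99.7% confidence, in either direction; inactive means the rest.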

Tests used:
[1] = inhibitors of TNFa-induced NFkB p65 translocation, primary screen, imaging, HUVEC, MLSMR starter and 10KST1 sets (AID 438;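 active means inhibition above 20% together with a positive visual image hit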;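 further: compound added about 3h40 before a 20 min TNFalpha stimulation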;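 on inhibition: signal is the nuclear over cytoplasmic p65 intensity ratio per well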); details: HUVEC TNFa-induced p65 nuclear translocation; cell count: measured here: nuclei count (cytotoxicity indicator), at 2.08 µM; inhibition: at 2 µM, stronger effect = higher value, 0% TNFa-plus-vehicle, 100% no-TNFa wells
[2] = reduction of polyQ htt aggregates in cells – imaging, exon1htt(103Q)mCFP cells, high-content imaging, primary screen (AID 483;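 active means visual image review flags a hit and inhibition of aggregation exceeds 20%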;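 further: compound exposure lasted 3 days before fixation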;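 on nuclei count: percent of the per-plate median nuclei count of sample wells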); details: exon1htt(103Q)mCFP cell line, aggregate imaging, at 2 µM; inhibition of aggregation: stronger effect = higher value; nuclei count: measured here: cell count, toxicity
[3] = endothelial E-selectin expression blockers – imaging, HUVEC, immunofluorescence, MLSMR starter and 10KST1 sets, primary screen (AID 487;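 active means visually confirmed hit in the image check and inhibition above 20%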;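 on inhibition: signal is fraction of cell area covered by stained E-selectin grains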;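 on nuclei count: 100% = median nuclei count of all wells on the same plate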); details: HUVEC TNFalpha-induced E-selectin immunofluorescence imaging, at 2 µM; inhibition: stronger effect = higher value; nuclei count: measured here: cell number, toxicity
[4] = target: Voltage-gated potassium channel subunit beta-2 (Rattus norvegicus) (UniProt P62483); test: inhibitors of rat Kvbeta2 reductase activity – biochemical, NADPH fluorescence, primary screen (AID 622;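 active means fluorescence slope higher than the sample average by over 3 SD, cut at about -0.22 in these data, passing the limit was not always enough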;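 further: slope of raw intensity against log time taken from 70 to 1610 s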); details: recombinant KvBeta, 4-cyanobenzaldehyde reduction, at 10 µM, stronger effect = higher value
[5] = target: Voltage-gated potassium channel subunit beta-2 (Rattus norvegicus) (UniProt P62483); test: enhancers of rat Kvbeta2 NADPH turnover – biochemical, NADPH fluorescence, primary screen (AID 623;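 active means NADPH fluorescence slope more negative than the mean of all samples by about 3 SD, 99.7% confidence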;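 further: fluorescence intensity change per second fitted from 20 to 320 s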); details: Recombinant KvBeta, NADPH fluorescence decrease slope, 10 min; at 10 µM; stronger effect = lower value
[6] = target: Alpha-2C adrenergic receptor (Homo sapiens) (UniProt P18825); test: compounds altering alpha2C-coupled GIRK flux – cell-based, HEK293 alpha2C/GIRK1/2, thallium flux, primary screen (AID 624); details: thallium flux BTC fluorescence, at 10 µM, actives lie on both sides;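 further: slope of fluorescence ratio to pre-addition baseline per second over 15 to 24 s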
[7] = blockers of RIG-like receptor reporter activation – cell-based, Sendai virus stimulus, luciferase, 10K MLSCN set, TLR/RLR signaling modifier project, primary screen (AID 602276;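 active means inhibition at or above 50% at 10 µM; inactive means inhibition below 50%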;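 further: firefly luciferase from ISG56 promoter only with Renilla not read in this screen; 0% = Sendai virus plus DMSO and 100% = medium plus DMSO without virus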); details: HEK293 RL24 IRF3 luciferase reporter, at 10 µM, stronger effect = higher value
[8] = TLR3 IRF3 reporter activation blockers – cell-based, poly I:C stimulus, luciferase, 10K MLSCN set, primary screen (AID 602277;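 active means inhibition of the reporter signal at or above 50%; inactive means inhibition below 50%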); details: HEK293-TLR3 RL24 IRF3 luciferase reporter, at 10 µM, stronger effect = higher value

Chain of Alpha-2C adrenergic receptor (Homo sapiens) (P18825 whole entry, looked up): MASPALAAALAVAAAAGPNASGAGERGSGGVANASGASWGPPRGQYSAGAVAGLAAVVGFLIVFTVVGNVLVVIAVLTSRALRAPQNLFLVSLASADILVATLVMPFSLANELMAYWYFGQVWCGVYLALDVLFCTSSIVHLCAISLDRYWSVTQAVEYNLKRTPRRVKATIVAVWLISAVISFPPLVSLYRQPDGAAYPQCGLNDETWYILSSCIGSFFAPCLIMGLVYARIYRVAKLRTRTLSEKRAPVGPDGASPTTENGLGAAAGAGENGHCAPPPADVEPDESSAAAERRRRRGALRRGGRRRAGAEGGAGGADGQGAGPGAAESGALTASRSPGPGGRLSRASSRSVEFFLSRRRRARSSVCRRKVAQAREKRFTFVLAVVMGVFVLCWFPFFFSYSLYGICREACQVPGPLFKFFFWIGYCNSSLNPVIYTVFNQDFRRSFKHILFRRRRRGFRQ
Chain of Voltage-gated potassium channel subunit beta-2 (Rattus norvegicus) (P62483 whole entry, looked up): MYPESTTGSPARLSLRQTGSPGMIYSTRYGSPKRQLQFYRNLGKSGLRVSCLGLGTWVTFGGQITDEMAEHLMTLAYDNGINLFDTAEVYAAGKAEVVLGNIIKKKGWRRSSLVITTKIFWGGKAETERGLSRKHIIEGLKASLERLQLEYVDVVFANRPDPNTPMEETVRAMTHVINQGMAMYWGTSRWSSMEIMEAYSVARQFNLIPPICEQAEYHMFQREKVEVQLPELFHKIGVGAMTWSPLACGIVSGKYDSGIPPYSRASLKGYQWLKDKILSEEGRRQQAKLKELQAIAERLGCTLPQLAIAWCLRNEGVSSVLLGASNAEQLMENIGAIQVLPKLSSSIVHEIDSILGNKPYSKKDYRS

Structure (SMILES)	cell count [1]	inhibition [1]	inhibition of aggregation [2]	nuclei count [2] [%]	inhibition [3]	nuclei count [3] [%]	fluorescence slope [4]	NADPH fluorescence slope [5]	slope [6]	inhibition [7]	inhibition [8]
CCN1CCN(c2nc3c(c(=O)n(C)c(=O)n3C)n2CCSc2ncccn2)CC1	295	-0.5% (inactive)	-7.5% (inactive)	97.8	-130% (inactive)	116	-0.506 (inactive)	-9.3e-06 (inactive)	0.00522 (inactive)	0.292% (inactive)	13% (inactive)
CC1Cc2ccccc2N1C(=O)c1cccnc1 (configuration not stated)	254	-1% (inactive)	-30.3% (inactive)	106	-64.3% (inactive)	103	-0.422 (inactive)	-8.5e-05 (inactive)	0.00616 (inactive)	14.1% (inactive)	25.5% (inactive)
Cc1ccc(C2CC(c3ccc(C)cc3)n3nc(N)nc3N2)cc1 (configuration not stated)	871	2.8% (inactive)	15.1% (inactive)	95.1	-71.7% (inactive)	116	-0.613 (inactive)	-1.7e-05 (inactive)	0.00808 (inactive)	-11.6% (inactive)	0.814% (inactive)
CC1Cc2ccccc2N1C(=O)CSc1nc2ccccc2n1CC(=O)N1CCOCC1 (configuration not stated)	468	-0.5% (inactive)	6.9% (inactive)	111	-68.5% (inactive)	110	-0.523 (inactive)	-0.000178 (inactive)	0.00303 (inactive)	15.4% (inactive)	2% (inactive)
COc1ccc(C(=O)N2CCN(C3CCCCC3)CC2)c(OC)c1	324	-0.9% (inactive)	-21.3% (inactive)	83.3	-48.1% (inactive)	138	-0.609 (inactive)	-1.5e-05 (inactive)	0.00408 (inactive)	1% (inactive)	12.4% (inactive)
CCN(CC)S(=O)(=O)c1ccc(Cl)c(C(=O)OC)c1	456	-5% (inactive)	0.1% (inactive)	87.5	8.3% (inactive)	123	-0.493 (inactive)	-2.2e-05 (inactive)	0.00748 (inactive)	20.5% (inactive)	21.4% (inactive)
CCOC(=O)c1nnc2cc(-c3ccc(Br)cc3)nn2c1C	606	-1.7% (inactive)	-4.4% (inactive)	98.8	-89.5% (inactive)	105	-0.558 (inactive)	-6.5e-06 (inactive)	0.006 (inactive)	-72.6% (inactive)	-129% (inactive)
CC1CC(C)CN(CC(=O)Nc2ccc(S(N)(=O)=O)cc2)C1 (configuration not stated)	368	1.4% (inactive)	-27.5% (inactive)	113	30.9% (inactive)	96.7	-0.517 (inactive)	-3e-05 (inactive)	0.00537 (inactive)	7.84% (inactive)	12.5% (inactive)
C#CC1(O)CC(C)N(C)C(C)C1 (configuration not stated)	266	-0.3% (inactive)	41.8% (active)	71.2	-76% (inactive)	186	-0.606 (inactive)	3.5e-06 (inactive)	0.00632 (inactive)	11% (inactive)	17.2% (inactive)
CC(C)=CCC(C)(C)C1OCCN1C(=O)c1ccccc1 (configuration not stated)	450	1.5% (inactive)	1.2% (inactive)	116	10.2% (inactive)	106	-0.444 (inactive)	2e-05 (inactive)	0.00511 (inactive)	8.82% (inactive)	12.9% (inactive)
CCCn1c(SCC(=O)NCc2ccco2)nc2c1c(=O)n(C)c(=O)n2C	433	-9.2% (inactive)	16.5% (inactive)	104	-144% (inactive)	160	-0.379 (inactive)	-4.1e-05 (inactive)	0.0049 (inactive)	16.6% (inactive)	10.9% (inactive)
COc1ccccc1N1CCN(C/C(O)=C(\C#N)c2nc(-c3ccccc3)cs2)CC1	475	-3.4% (inactive)	-1.4% (inactive)	114	-33.4% (inactive)	119	-0.56 (inactive)	4.6e-05 (inactive)	0.00548 (inactive)	-9.12% (inactive)	-1.83% (inactive)
Cc1c(C)c2ccc(OC3CCCCC3=O)cc2oc1=O (configuration not stated)	573	-9.2% (inactive)	-0.8% (inactive)	120	38.5% (inactive)	134	-0.175 (inactive)	-2e-05 (inactive)	0.0054 (inactive)	-2.48% (inactive)	-14.3% (inactive)
COc1ccc(-c2nnn(CCc3nn[nH]n3)n2)cc1OC	419	-7.7% (inactive)	1.4% (inactive)	70.5	-9.7% (inactive)	112	-0.561 (inactive)	-2.6e-05 (inactive)	0.00328 (inactive)	8.58% (inactive)	-8.87% (inactive)
COC(=O)Cn1ncc2c(C)n(Cc3ccccc3)c(C)c2c1=O	732	-5.2% (inactive)	15.7% (inactive)	88.1	-72.2% (inactive)	122	-0.563 (inactive)	-2.4e-05 (inactive)	0.00743 (inactive)	-29.4% (inactive)	-89.1% (inactive)
COc1cc(C2C(C#N)=C(N)OC3=C2C(=O)CC(C)(C)C3)ccc1OC(=O)N1CCOCC1 (configuration not stated)	482	-36.6% (inactive)	13.8% (inactive)	86.6	-75% (inactive)	112	-0.511 (inactive)	1.1e-05 (inactive)	0.00692 (inactive)	-15.1% (inactive)	11.1% (inactive)
CC(C)COc1ccc(-c2nnn(CC(=O)N3CCCC3)n2)cc1	473	-5.5% (inactive)	-13.3% (inactive)	106	19.6% (inactive)	109	-0.564 (inactive)	-5.5e-05 (inactive)	0.00381 (inactive)	-2.78% (inactive)	-17.8% (inactive)
Cc1noc(/C=C/N(C)C)c1S(=O)(=O)N1CCCC(C(=O)NC2CCCCC2)C1 (configuration not stated)	625	11.7% (inactive)	7.9% (inactive)	93.6	34.5% (inactive)	62.5	-0.566 (inactive)	1.6e-05 (inactive)	0.0069 (inactive)	16.1% (inactive)	14.8% (inactive)
O=C(NS(=O)(=O)c1ccc(NC(=O)C2CCCO2)cc1)c1ccccc1 (configuration not stated)	577	-6% (inactive)	2.1% (inactive)	110	-46.8% (inactive)	125	-0.328 (inactive)	-5.2e-05 (inactive)	0.00463 (inactive)	11.4% (inactive)	17.7% (inactive)
COc1ccc(CC(=O)Nc2ccc(OC)c(NC(=O)c3ccco3)c2)cc1	580	22% (active)	4% (inactive)	99.6	-70.8% (inactive)	146	-0.417 (inactive)	9.4e-05 (inactive)	0.00901 (inactive)	-27.5% (inactive)	-49.2% (inactive)
COc1ccc2c(=O)c3c(=O)n(Cc4ccco4)c(-c4cc(OC)c(OC)c(OC)c4)nc3oc2c1	483	-9.2% (inactive)	-28.3% (inactive)	96.6	-11.9% (inactive)	121	-0.525 (inactive)	5.6e-06 (inactive)	0.00457 (inactive)	3.4% (inactive)	-1.04% (inactive)
Cc1ccnc(NC(=O)C2CCCN(S(=O)(=O)c3cnc[nH]3)C2)c1 (configuration not stated)	526	-2.4% (inactive)	39.4% (active)	84.3	-81.7% (inactive)	110	-0.564 (inactive)	-2.6e-05 (inactive)	0.00685 (inactive)	-13.6% (inactive)	7.28% (inactive)
Cc1ccc(S(=O)(=O)C2(C(=O)N3CCCCCC3)CC2)cc1	439	-0.7% (inactive)	-0.7% (inactive)	102	-46.5% (inactive)	122	-0.611 (inactive)	4.7e-05 (inactive)	0.00663 (inactive)	8.56% (inactive)	1.57% (inactive)
O=C(NCc1ccco1)C1CCN(c2ccc(N3CCOCC3)nn2)CC1	633	1.6% (inactive)	4.1% (inactive)	92.4	-70.8% (inactive)	110	-0.387 (inactive)	8e-06 (inactive)	0.00458 (inactive)	-14.1% (inactive)	-20.9% (inactive)
Cc1ccc2oc(=O)c3cnn(CC(=O)N4CCCCC4C)c3c2c1 (configuration not stated)	661	3.9% (inactive)	-4% (inactive)	77.1	3.2% (inactive)	88.1	-0.518 (inactive)	-1.6e-05 (inactive)	0.00597 (inactive)	3.36% (inactive)	23.4% (inactive)
OCCNCC(O)Cn1ccc2ccccc21 (configuration not stated)	410	-8.2% (inactive)	-0.3% (inactive)	84.3	-53.1% (inactive)	181	-0.624 (inactive)	-5e-05 (inactive)	0.007 (inactive)	12.3% (inactive)	16.7% (inactive)
CCOc1ccccc1C(=O)NCC(=O)OCC(=O)N1C(C)CCCC1C (configuration not stated)	683	-3.4% (inactive)	-9.7% (inactive)	103	26.6% (inactive)	112	-0.615 (inactive)	3e-05 (inactive)	0.00593 (inactive)	11.2% (inactive)	17.1% (inactive)
